In PubChem BioAssay (NCI) one finds growth data, which are given here for 27 compounds.

Test in all cases: NCI-60 one-dose screen, 48 h (100 = growth as untreated, 0 = no growth, -100 = all killed)
Holding throughout (settings): 10 µM

Test [1] deals with HCT-15 colon.
The test system of test [2] is HT29 colon.
In test [3] the test system is SNB-75 CNS.
Test [4] concerns SNB-19 CNS.
Test [5] has as its system U251 CNS.
Test [6] concerns PC-3 prostate.
Test [7] deals with SK-MEL-5 melanoma.
In test [8] the test system is UACC-62 melanoma.
For test [9], the system named is LOX IMVI melanoma.
Test [10] relates to SK-MEL-28 melanoma.

This is part of a sample that, as a whole, favours compounds with a hit. Of some 83,000 tested, about 20% had one in any assay.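 Interpretation: 100, growth as untreated; towards 0, rising growth inhibition; 0, no net growth; 0 to -100, cell death. Compounds scoring below 10 were considered active.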 Values without a mark were called inactive. Calls of active or inactive are those of the source.

Take `COc1ccc(-c2nnc(N3CCN(C(=O)CN4CCN(c5ccc(Cl)cc5)CC4)CC3)nc2-c2ccc(OC)cc2)cc1`: the growth in test [1] is 76.8%; in test [2], 37.3%; in test [3], 81.4%; in test [4], 94.7%; in test [5], 80.3%; in test [6], 25.6%. Besides, the growth in test [7] was 51%; in test [8], 58.8%; in test [9], 75.9%; in test [10] it was 86.7%.

For the compound `CCOC(=O)C(=O)Cc1cccnn1`, the growth in test [1] was 102%; in [2] it was 101%; in [3], 78%; in test [4] it was 102%; in test [5] it was 96.8%; in test [6], 91.7%. Further, the growth is 108% in test [7], 99.7% in [8], 99.5% in test [9] and 108% in [10].

With `CCOC(=O)c1c(Cl)c2c(n1Cc1cccc(OC)c1)-c1oncc1CC2`, the growth in test [1] was 30.8%; in test [2] it was 7.37% (active); in test [3] it was -11.7% (active); in [4] it was 34%; in test [5], 26%; in [6], 31.7%. The growth was 20.9% in [7], 33.6% in [8], 38.3% in [9] and 34% in [10].

Turning to `Cc1ccc2c3c(cccc13)-c1ccccc1C2=O`, the growth is 85% in test [1]; 83.3% in [2]; 89.6% in [3]; 96.5% in test [4]; 87.8% in test [5]; 91.3% in test [6]. Moreover, the growth in test [7] is 91.3%; in [8] it was 90.6%; in test [9] it was 97.8%; in test [10], 121%.

For the compound `CCOC(=O)CNC(=O)Nc1ccc(Oc2ccc(NC(=O)NCC(=O)OCC)cc2)cc1`, the growth is 99.2% in test [1]; 107% in test [2]; 74.4% in test [3]; 104% in test [4]; 93.8% in [5]; 86.9% in test [6]. In addition, the growth in test [7] was 97.1%; in test [8], 92.4%; in test [9], 91.9%; in test [10], 91%.

As for `COc1cc(NS(C)(=O)=O)ccc1Nc1c2ccc(Cl)cc2nc2c(OC)cccc12`, the growth in test [1] is -15.4% (active); in test [2], -37.3% (active); in [3], -13.4% (active); in test [4] it was 32.8%; in test [5] it was 5.31% (active); in test [6], 31.9%. Besides, the growth was 0.832% (active) in test [7], -8.98% (active) in test [8], -58.7% (active) in test [9] and 52.4% in test [10].

`CC(=O)n1nc(C(=O)OC(C)(C)C)c2cc(F)c(F)cc21`: the growth in [1] is 101%; in [2], 100%; in [3], 80.2%; in [4], 94.9%; in [5], 104%; in test [6], 97.7%. The growth in test [7] is 87%; in [8], 80.3%; in [9], 98.2%; in test [10], 96.8%.

Take `C[C@]12CC[C@H]3[C@@H](CC=C4C[C@@H](O)CC[C@@]43C)[C@@H]1CC[C@@H]2C(=O)C/C=N/O`: the growth in [1] is 86.4%; in [2], 81.1%; in [3] it was 85.4%; in test [4] it was 95.1%; in test [5] it was 83.8%; in [6] it was 71.9%. Besides, the growth in test [7] was 92.8%; in test [8], 88.6%; in test [9], 82%; in test [10] it was 106%.

`O/N=C1\CCC2CCCCC2C1` (stereo not given): the growth in test [1] was 99.6%; in test [2] it was 99.2%; in test [3], 71%; in test [4], 98.5%; in test [5] it was 107%; in test [6], 97.1%. Also, the growth in [7] is 102%; in test [8] it was 106%; in [9] it was 98.2%; in test [10] it was 108%.

Regarding `O=NN(CCCl)C(=O)NCc1ccc(-c2ccc(CNC(=O)N(CCCl)N=O)cc2)cc1`, the growth in test [1] is 98.7%; in test [2], 96.9%; in test [3] it was 82.7%; in test [4], 84.6%; in [5] it was 70.3%; in test [6], 86.7%. The growth was 94.2% in test [7], 86.2% in test [8], 72.2% in test [9] and 104% in [10].

On to `CC(=O)c1ccc(NCn2nc(-c3ccc(Cl)cc3)oc2=S)cc1`, for which the growth in test [1] was 99.3%; in test [2], 98.3%; in [3] it was 107%; in test [4], 95.8%; in test [5] it was 96.1%; in test [6], 89.9%. Further, the growth in test [7] was 104%; in [8], 93.3%; in test [9], 90.3%; in test [10], 95.5%.

`O=C(Nc1ccc(OS(=O)(=O)Cc2ccccc2)cc1)C12CC3CC(CC(C3)C1)C2`: the growth was 56.8% in [1]; 9.75% (active) in test [2]; 114% in test [3]; 91.4% in [4]; 67.7% in [5]; 55.6% in test [6]. In addition, the growth in test [7] is 63.3%; in test [8], 81.6%; in test [9], 68%; in test [10], 103%.

On to `CC(C)C[C@H](NC(=O)CCn1ccc2ccccc2c1=O)B(O)O`, for which the growth was 61.7% in test [1]; 25.7% in test [2]; 77.8% in test [3]; 66.1% in test [4]; 68.2% in [5]; 56% in [6]. For the same compound, the growth in test [7] was 29.1%; in [8] it was 33.3%; in test [9], 40.6%; in [10], 36.9%.

For the compound `FC(F)(F)c1ccc(-c2nc(-c3nc4cc(Cl)c(Cl)cc4[nH]3)c3ccccn23)cc1`, the growth is 82.6% in test [1]; 55.9% in test [2]; -16.1% (active) in [3]; 84.4% in test [4]; 47.6% in test [5]; 48.3% in [6]. The growth was 53.4% in test [7], 71.1% in [8], 62.6% in test [9] and 57.4% in [10].

Take `O=C1CC(c2cccc(-c3cccnc3)c2)=Nc2ccc(Br)cc2N1`: the growth in test [1] is 61.9%; in test [2] it was 56.6%; in test [3] it was 11.6%; in [4], 62.9%; in test [5], 27.2%; in test [6], 30.8%. Also, the growth in test [7] was 8.01% (active); in test [8], 47.3%; in [9] it was 55.8%; in [10] it was 67.5%.

Take `Cc1ccc(C)c(S(=O)(=O)NC2c3ccccc3Oc3ccccc32)c1`: the growth in [1] was 94%; in test [2], 88.8%; in [3], 91%; in [4] it was 102%; in test [5], 92.1%; in test [6], 89%. The growth in [7] was 101%; in test [8], 95.1%; in [9], 94.1%; in [10] it was 106%.

In the case of `CS(=O)(=O)Nc1ccc(OCc2nnc(-c3ccc(Cl)cc3)o2)c(F)c1`, the growth in [1] was 88%; in test [2] it was 105%; in test [3], 82.7%; in test [4], 93.5%; in test [5] it was 99%; in [6], 91%. Further, the growth in [7] was 92.3%; in test [8], 83.7%; in [9] it was 82.9%; in test [10], 102%.

On to `NC(=O)C1CCCN(Cc2c[nH]c3ccccc23)C1` (stereo not given), for which the growth was 102% in [1]; 95.6% in test [2]; 85.9% in [3]; 103% in test [4]; 95.2% in test [5]; 91.2% in test [6]. For the same compound, the growth in test [7] was 99.6%; in [8], 104%; in [9], 90.1%; in test [10], 110%.

Regarding `Cc1cc(OI)c(C(C)C)cc1-c1cc(C(C)C)c(OI)cc1C`, the growth in [1] was 105%; in test [2], 101%; in [3], 107%; in test [4], 104%; in test [5], 103%; in test [6], 98.6%. For the same compound, the growth in test [7] is 103%; in [8], 98.7%; in test [9], 93.4%; in test [10], 103%.

Consider `Cc1cc(C)c(C(=O)OC(C)CNC2CCCCC2)c(C)c1` (stereo not given), for which the growth in [1] is 97.5%; in [2], 90.5%; in test [3], 92.1%; in [4], 97.5%; in [5], 97.8%; in test [6], 93.9%. Also, the growth was 101% in [7], 103% in [8], 88.3% in test [9] and 105% in test [10].

On to `CC(=O)Oc1c(C)c(C)c2c(c1C)CCC(C)(CC(=O)OCCCCCCCCCCC[P+](c1ccccc1)(c1ccccc1)c1ccccc1)O2` (stereo not given), for which the growth in test [1] is -69.3% (active); in [2], -53.9% (active); in test [3] it was -47.8% (active); in test [4], -78.8% (active); in test [5] it was -93.1% (active); in test [6], -51% (active). In addition, the growth is -96.7% (active) in test [7], -86.1% (active) in test [8], -92.6% (active) in test [9] and -86.9% (active) in [10].

In the case of `Cc1ccc([P+](Cc2ccccc2)(c2ccccc2)c2ccccc2)cc1`, the growth in test [1] is 87.4%; in test [2], 3.42% (active); in [3], 6.53% (active); in test [4], 24.7%; in [5] it was 10.1%; in test [6] it was 2.37% (active). For the same compound, the growth in [7] was -43% (active); in test [8], 1.54% (active); in [9], 16.8%; in test [10] it was 24.4%.

As for `C#CCNCCCN1C(=O)c2ccc3c4c(ccc(c24)C1=O)C(=O)N(CCCNCC#C)C3=O`, the growth in [1] was -82.3% (active); in test [2] it was -8.76% (active); in test [3], -98.7% (active); in test [4], -88.6% (active); in test [5], -76.6% (active); in test [6] it was -28% (active). The growth in test [7] was -98.7% (active); in test [8] it was -75.8% (active); in test [9], -94.4% (active); in test [10] it was -81.8% (active).

Take `NS(=O)(=O)c1ccc(N2N=C(c3ccc(-c4ccccc4)cc3)CC2c2ccc(Cl)cc2)cc1` (stereo not given): the growth in test [1] was 60.9%; in [2], 64.4%; in test [3], 99.8%; in [4] it was 86.5%; in test [5] it was 75.7%; in [6] it was 43.2%. Further, the growth in test [7] is 86.8%; in test [8] it was 51.1%; in test [9] it was 87.2%; in [10], 96.8%.

`CC(=O)O[C@H]1CC[C@@]2(C)[C@@H](CC[C@@H]3[C@@H]2CC[C@]2(C)C=C(C=O)C[C@@H]32)C1`: the growth in test [1] is 27.5%; in [2] it was 31.4%; in [3] it was 69.5%; in test [4], 82.5%; in [5], 22.9%; in test [6], 62.5%. In addition, the growth was 75.7% in test [7], 78.8% in test [8], -71% (active) in test [9] and 70% in test [10].

Turning to `Cc1cc(=O)oc2cc(OCc3cn(CC(O)CO)nn3)ccc12` (stereo not given), the growth in test [1] was 105%; in test [2], 115%; in test [3], 132%; in test [4], 105%; in test [5], 100%; in test [6], 110%. Moreover, the growth in test [7] is 25.5%; in test [8], 97.4%; in test [9], 103%; in test [10], 128%.

On to `CCOc1nc(-c2ccccc2)cc2c(O)c(C(=O)NC(C)C)[nH]c(=O)c12`, for which the growth is 99.7% in test [1]; 125% in test [2]; 103% in [3]; 96.9% in test [4]; 99.8% in test [5]; 46.4% in test [6]. The growth in test [7] was 99.5%; in test [8], 105%; in test [9], 97.6%; in [10], 89.7%.
